Common to all, as to conditions: 25 µM; exposure: 24-48 hpf
For test [1], the system named is Danio rerio Tg(wt1b:EGFP) embryo, pronephros. The test can be described thus: glomerular separation, fold change vs DMSO control; higher = glomeruli further apart (abnormal). The method, boiled down: (§1)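 In HEPES-buffered E3 with 0.003% PTU and 0.5% DMSO, dechorionated Tg(wt1b:EGFP) zebrafish embryos were exposed to 25 μM compound from 24 to 48 hpf at 28.5°C. Pronephroi were then imaged dorsally at 470 nm in 10 z-slices, in 96-well plates filled with agarose. On maximum projections, a Fiji macro turned 16 manually placed reference points into distances and angles, and values more than 2 SD from the feature mean were excluded. Features are fold changes relative to the mean of DMSO-treated embryos from the same day.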

The test system is the same in test [2]. The test can be described thus: glomerular width (mean of left and right), fold change vs DMSO control; higher = wider glomerulus. The method, boiled down:
as §1

For test [3] the test system is unchanged. The test can be described thus: fraction of imaged embryos annotated as normal kidney; higher = less nephrotoxic; extreme values may be limits of the assay. The essentials: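 The read-out is the proportion of embryos in each treatment manually annotated as normal-kidney. Exposure ran from 24 to 48 hpf at 28.5°C in 12-well plates, using dechorionated Tg(wt1b:EGFP) zebrafish embryos in 5 mM HEPES-buffered E3 with 0.003% PTU, 0.5% DMSO and 25 μM compound. For imaging, larvae were anaesthetised with tricaine, positioned dorsally in agarose-filled 96-well plates and captured by widefield fluorescence (470 nm, 10 z-slices), with scoring done on maximum projections.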

Test [4] shares this test system. The test can be described thus: pronephric angle neck segment to proximal convoluted tubule (mean of left and right), fold change vs DMSO control; higher = larger pronephric angle. The essentials: as §1

Each structure is given as a SMILES string. Where a name gives a salt, the structure may show the parent alone. ± gives the standard deviation or the standard deviation of the averaged measurements.

In the case of `NCCCC[C@H](N[C@@H](CCc1ccccc1)C(=O)O)C(=O)N1CCC[C@H]1C(=O)O` [Lisinopril], the glomerular separation in test [1] was 1.16 ± 0.32. Further, the glomerular width in test [2] stood at 0.998 ± 0.058. The “fraction of imaged embryos annotated as normal kidney” value (“fraction of imaged embryos annotated” below) in test [3] is 0.833. For the same compound, in test [4], the “pronephric angle neck segment” value was 1.02 ± 0.032.
As to `CCN1CC(CCN2CCOCC2)C(c2ccccc2)(c2ccccc2)C1=O` (stereo not given) [Doxapram hydrochloride], the glomerular separation in test [1] is 0.953 ± 0.32. In test [2], this compound returned a glomerular width of 0.981 ± 0.0026. Also, in test [3], the “fraction of imaged embryos annotated” value was 0.833. Also, the “pronephric angle neck segment” value in test [4] was 0.9542 ± 0.0079.
On the same counts, the results for `O=C(O)CCc1nc(-c2ccccc2)c(-c2ccccc2)o1` [Oxaprozin] are 4.33 ± 1.5, 0.672 ± 0.032, 0 and 1.87 ± 0.14.
In the same order, the values of `CC(=O)N[C@@H](CS)C(=O)O` [Acetylcysteine] are 0.784 ± 0.26, 1.035 ± 0.0055, 0.917 and 1.0017 ± 0.00093.
On the same counts, the results for `CCOC(=O)/C=C(C)/C=C/C=C(C)/C=C/c1c(C)cc(OC)c(C)c1C` [Etretinate] are 0.794 ± 0.27, 0.831 ± 0.034, 1 and 1.093 ± 0.01.
`Nc1ccc(S(=O)(=O)c2ccc(N)cc2)cc1` [Dapsone]: the glomerular separation in test [1] was 1.08 ± 0.44. Moreover, in test [2], the glomerular width amounted to 1.04 ± 0.077. Also, the “fraction of imaged embryos annotated” value in test [3] turned out to be 0.5. Besides, the “pronephric angle neck segment” value in test [4] amounted to 1.14 ± 0.042.
Consider `C/C(=C\C(=O)OCCCCCCCCC(=O)O)C[C@@H]1OC[C@H](C[C@@H]2O[C@H]2[C@@H](C)[C@H](C)O)[C@@H](O)[C@H]1O` [Mupirocin], for which, in test [1], the glomerular separation was 0.88 ± 0.41. In test [2], this compound came in with a glomerular width of 1.01 ± 0.013. In test [3], the “fraction of imaged embryos annotated” value is 0.75. Moreover, the “pronephric angle neck segment” value in test [4] stood at 0.985 ± 0.046.
On the same counts, the results for `OC(Cn1cncn1)(Cn1cncn1)c1ccc(F)cc1F` [Fluconazole] are 1.11 ± 0.31, 0.967 ± 0.095, 0.917 and 0.978 ± 0.021.
In the same order, the values of `CCN(CC)C(=O)N1CCN(C)CC1` [Diethylcarbamazine citrate] are 0.96 ± 0.28, 0.958 ± 0.028, 0.909 and 1.05 ± 0.02.
In the same order, the values of `C[C@H]1O[C@H](O[C@H]2[C@H](O)[C@@H](O)[C@@H](O[C@H]3[C@H](O)[C@@H](O)C(O)O[C@@H]3CO)O[C@@H]2CO)[C@H](O)[C@@H](O)[C@@H]1N[C@H]1C=C(CO)[C@@H](O)[C@H](O)[C@H]1O` (stereo not given in full) [Acarbose] are 0.951 ± 0.24, 0.879 ± 0.1, 0.833 and 1.02 ± 0.014.

The values are drawn from the supplement of paper PMC7366291.
